Potency data for three compounds are collected here from PubChem BioAssay AID624252 (National Center for Advancing Translational Sciences (NCATS), 2012).

Molecules are shown by their SMILES. The list shows a part of the results. Inconclusive results are not listed. Active and inactive are the calls of the source. Calls follow the shape of the dose curve; as a rule, active = well fitted cell-killing curve with a large enough effect; inconclusive = small, poorly fitted or top-dose-only effect; inactive = flat fitted curve, though single readings scatter.
Potency is read from the fitted curve at half-maximal effect.

The nature of the experiment: qHTS screen for small molecules that inhibit ELG1-dependent DNA repair: Hit Confirmation with Unstimulated Viability Assay.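 Also: compound exposure lasted 16 hours before reading; nearly all actives have a fitted effect of over 55% in size.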 Particulars: cell viability counter-screen, luminescence. From the text:
Cancer cells divide rapidly compared to normal cells in the body. During cell division, cancer cells need to duplicate their genome by DNA replication. The failure of genome duplication leads to cancer cells' death. Therefore, inhibitors of DNA replication could specifically kill cancer cells. Based on this concept, many chemotherapeutic agents were developed and have been used to treat cancer patients. However, there are a limited number of agents available in the clinical setting, and some of those that do exist have low efficacy and severe side effects. Therefore, if we can find the compounds that effectively block DNA replication either by directly damaging DNA or by inhibiting other cellular mechanisms, the options for cancer treatment will be broadened. With this in mind, we developed a quantitative high-throughput ELG1-luciferase reporter gene assay. Small molecules that specifically block ELG1 function in response to DNA damage can be identified by monitoring the suppression of luciferase activity. Since ELG1 defines a pathway for repairing DNA damage, agents blocking ELG1 function can be used to sensitize cancer cells to chemotherapeutic agents whose mechanism of action involves the induction of DNA damage.
NIH Molecular Libraries Probe Production Network [MLPCN]
NIH Chemical Genomics Center [NCGC]
Assay Provider: Kyungjae Myung, NHGRI, NIH
For genotoxicity screening, 2,000 cells in 4 uL/well were dispensed into white, solid-bottom 1536-well plates using a solenoid-based dispenser. 23 nL compound or DMSO vehicle were added by a pin tool, the plates were incubated 16 hr at 37 °C and 5% CO2. 5 ul ONE-Glo (Promega) was then added to each plate and following a 30 min incubation at room temperature, luciferase activity was quantified on a ViewLux CCD-based plate reader.
As to `COC1CC(OC2CC[C@@]3(C=O)C4CC[C@]5(C)C(C6=CC(=O)OC6)CC[C@@]5(O)C4CC[C@]3(O)C2)OC(C)C1O` (stereo partly drawn), the Potency is 199 nM (active).

As for `CC(=O)[O][Sn]([c]1ccccc1)([c]1ccccc1)[c]1ccccc1`, the Potency was 1410 nM (active).

As for `C[C@@]12CC[C@H]3[C@@H](CC[C@]4(O)C[C@H](O)CC[C@@]34C=O)[C@]1(O)CC[C@@H]2C1=CC(=O)OC1`, the Potency was 425 nM (active).
